Data on 14 molecules can be found in PubChem BioAssay (NCATS).

Records with an inconclusive call do not appear. Where a call stands in place of a potency, no number is given. The source made the active and inactive calls. The call rests on the fitted dose curve; in most records, active means well fitted activation curve with a large enough effect in the repeat runs; inconclusive means weak or mixed curves; inactive means flat fitted curve, though single readings scatter.
Potency means the concentration at half of the fitted maximal effect.

This test can be described thus: qHTS assay for small molecule agonists of the antioxidant response element (ARE) signaling pathway measured by Nrf2-dependant transcriptional activity (AID 720636). The note with it: ARE-luc HepG2, Nrf2 luciferase reporter, 16 h; series mostly up to 92.4 µM. An excerpt:
National Center for Advancing Translational Sciences [NCATS] NIH Chemical Genomics Center [NCGC] U.S. Environmental Protection Agency [EPA] National Institutes of Environmental Health Sciences [NIEHS] National Toxicology Program [NTP] Assay Overview: The antioxidant response element (ARE) signaling pathway plays an important role in the cellular anti-oxidant defense. Exposure to stressors which are exogenous like ionizing radiations, chemicals, U-V light, and endogenous like cell signaling, metabolic processes or inflammation, reactive oxygen species (ROS), can induce oxidative stress in the cells. Oxidative stress has been implicated in the pathogenesis of a variety of diseases ranging from cancer to neurodegeneration. ARE-luc HepG2 cell line (Simmons et al., Current Chemical Genomics, 5:1-12, 2011) has been used for identifying the chemicals that induce oxidative stress. The cell line has an Nrf2-responsive luciferase reporter gene that has been engineered to measure Nrf2-dependant transcriptional activity.
Assay Protocol Summary: For measuring ARE induction; 2,000 ARE-luc HepG2 cells in 5 uL of assay medium containing 1% dialyzed FBS per well were dispensed into white wall/solid bottom 1536-well plates using a Flying Reagent Dispenser (FRD) (Aurora Discovery). The assay plates were incubated for 6 hr at 37 C to allow cell attachment to the well bottom, followed by the transfer of 23 nL compound or DMSO vehicle by a pin tool (Kalypsys). The plates were incubated for 16 hr at 37 C and 5% CO2, followed by the addition of 5 uL of ONE-GloTM luciferase reagent (Promega) into each well using FRD. After 30 min room temperature incubation, plates were read on a ViewLux plate reader (PerkinElmer).
As to `O=c1[nH]cnc2c1ncn2[C@H]1CC[C@@H](CO)O1`, the Potency entry was “inactive”. For `CCCNC(=O)NS(=O)(=O)c1ccc(Cl)cc1` the value was “inactive”; for `CCCCC1C(=O)N(c2ccccc2)N(c2ccccc2)C1=O`, “inactive”; for `CC(=O)c1ccc(S(=O)(=O)NC(=O)NC2CCCCC2)cc1`, “inactive”. For `CN(C)CCC(c1ccccc1)c1ccccn1` (centres undefined) the value was “inactive”; for `O=c1cc(-c2ccccc2)oc2cc(O)cc(O)c12`, 13.7 µM (active); for `CC(=O)O[C@]1(C(C)=O)CC[C@H]2[C@@H]3C=C(Cl)C4=CC(=O)[C@@H]5C[C@@H]5[C@]4(C)[C@H]3CC[C@@]21C`, “inactive”. For `CC(=O)N[C@@H](CS)C(=O)O` the value was “inactive”. As for `O=C1NC(=O)C(c2ccccc2)(c2ccccc2)N1`, the Potency result was “inactive”.

For the molecule `CCn1cc(C(=O)O)c(=O)c2ccc(C)nc21`, the Potency result is “inactive”. With `O=C(O)c1cc(O)c2c(c1)C(=O)c1cccc(O)c1C2=O` the entry was “inactive”; with `O=C(O)Cc1cccc2ccccc12`, “inactive”. For `CC/C(=C(\c1ccccc1)c1ccc(OCCN(C)C)cc1)c1ccccc1` the value was “inactive”; for `CC1=C(/C=C/C(C)=C/C=C/C(C)=C/C(=O)Nc2ccc(O)cc2)C(C)(C)CCC1`, “inactive”.
